Key:
[1] = target: PAS domain-containing serine/threonine-protein kinase (Homo sapiens) (UniProt Q96RG2); settings: at 0.1 µM
[2] = target: PAS domain-containing serine/threonine-protein kinase (Homo sapiens) (UniProt Q96RG2); settings: at 1 µM
[3] = target: Phosphorylase b kinase gamma catalytic chain, skeletal muscle/heart isoform (Homo sapiens) (UniProt Q16816); settings: at 0.1 µM
[4] = target: Phosphorylase b kinase gamma catalytic chain, skeletal muscle/heart isoform (Homo sapiens) (UniProt Q16816); settings: at 1 µM
[5] = target: Phosphorylase b kinase gamma catalytic chain, liver/testis isoform (Homo sapiens) (UniProt P15735); settings: at 0.1 µM
[6] = target: Phosphorylase b kinase gamma catalytic chain, liver/testis isoform (Homo sapiens) (UniProt P15735); settings: at 1 µM
[7] = target: Serine/threonine-protein kinase pim-1 (Homo sapiens) (UniProt P11309); settings: at 0.1 µM
[8] = target: Serine/threonine-protein kinase pim-1 (Homo sapiens) (UniProt P11309); settings: at 1 µM
[9] = target: Serine/threonine-protein kinase pim-2 (Homo sapiens) (UniProt Q9P1W9); settings: at 0.1 µM
[10] = target: Serine/threonine-protein kinase pim-2 (Homo sapiens) (UniProt Q9P1W9); settings: at 1 µM
[11] = target: Serine/threonine-protein kinase pim-3 (Homo sapiens) (UniProt Q86V86); settings: at 0.1 µM
[12] = target: Serine/threonine-protein kinase pim-3 (Homo sapiens) (UniProt Q86V86); settings: at 1 µM
[13] = target: MAP kinase-activated protein kinase 5 (Homo sapiens) (UniProt Q8IW41); settings: at 0.1 µM
[14] = target: MAP kinase-activated protein kinase 5 (Homo sapiens) (UniProt Q8IW41); settings: at 1 µM
[15] = target: Serine/threonine-protein kinase SIK1 (Homo sapiens) (UniProt P57059); settings: at 0.1 µM
[16] = target: Serine/threonine-protein kinase SIK1 (Homo sapiens) (UniProt P57059); settings: at 1 µM
[17] = target: Serine/threonine-protein kinase SIK2 (Homo sapiens) (UniProt Q9H0K1); settings: at 0.1 µM
[18] = target: Serine/threonine-protein kinase SIK2 (Homo sapiens) (UniProt Q9H0K1); settings: at 1 µM
[19] = target: Serine/threonine-protein kinase TBK1 (Homo sapiens) (UniProt Q9UHD2); settings: at 0.1 µM
[20] = target: Serine/threonine-protein kinase TBK1 (Homo sapiens) (UniProt Q9UHD2); settings: at 1 µM
[21] = target: Testis-specific serine/threonine-protein kinase 1 (Homo sapiens) (UniProt Q9BXA7); settings: at 0.1 µM
[22] = target: Testis-specific serine/threonine-protein kinase 1 (Homo sapiens) (UniProt Q9BXA7); settings: at 1 µM
[23] = target: Testis-specific serine/threonine-protein kinase 2 (Homo sapiens) (UniProt Q96PF2); settings: at 0.1 µM
[24] = target: Testis-specific serine/threonine-protein kinase 2 (Homo sapiens) (UniProt Q96PF2); settings: at 1 µM
[25] = target: Casein kinase I isoform alpha (Homo sapiens) (UniProt P48729); settings: at 0.1 µM
[26] = target: Casein kinase I isoform alpha (Homo sapiens) (UniProt P48729); settings: at 1 µM
[27] = target: Casein kinase I isoform gamma-1 (Homo sapiens) (UniProt Q9HCP0); settings: at 0.1 µM
[28] = target: Casein kinase I isoform gamma-1 (Homo sapiens) (UniProt Q9HCP0); settings: at 1 µM
[29] = target: Casein kinase I isoform gamma-2 (Homo sapiens) (UniProt P78368); settings: at 0.1 µM
[30] = target: Casein kinase I isoform gamma-2 (Homo sapiens) (UniProt P78368); settings: at 1 µM
[31] = target: Casein kinase I isoform gamma-3 (Homo sapiens) (UniProt Q9Y6M4); settings: at 0.1 µM
[32] = target: Casein kinase I isoform gamma-3 (Homo sapiens) (UniProt Q9Y6M4); settings: at 1 µM
[33] = target: Cyclin-dependent kinase 1 (Homo sapiens) (UniProt P06493); settings: at 0.1 µM
[34] = target: Cyclin-dependent kinase 1 (Homo sapiens) (UniProt P06493); settings: at 1 µM
[35] = target: Cyclin-dependent kinase 2 (Homo sapiens) (UniProt P24941); settings: at 0.1 µM
[36] = target: Cyclin-dependent kinase 2 (Homo sapiens) (UniProt P24941); settings: at 1 µM
[37] = target: Cyclin-dependent kinase 2 (Homo sapiens) (UniProt P24941); settings: at 0.1 µM; remark: listed apart in the source
[38] = target: Cyclin-dependent kinase 2 (Homo sapiens) (UniProt P24941); settings: at 1 µM; remark: listed apart in the source
[39] = target: T1, CDK3/Cyclin E (Homo sapiens) (UniProt P24864+Q00526); settings: at 0.1 µM
[40] = target: T1, CDK3/Cyclin E (Homo sapiens); settings: at 1 µM
[41] = target: Cyclin-dependent kinase 4 (Homo sapiens) (UniProt P11802); settings: at 0.1 µM
[42] = target: Cyclin-dependent kinase 4 (Homo sapiens) (UniProt P11802); settings: at 1 µM
[43] = target: Cyclin-dependent kinase 5 (Homo sapiens) (UniProt Q00535); settings: at 0.1 µM
[44] = target: Cyclin-dependent kinase 5 (Homo sapiens) (UniProt Q00535); settings: at 1 µM
[45] = target: Cyclin-dependent kinase 6 (Homo sapiens) (UniProt Q00534); settings: at 0.1 µM
[46] = target: Cyclin-dependent kinase 6 (Homo sapiens) (UniProt Q00534); settings: at 1 µM
[47] = target: Dual specificity protein kinase CLK2 (Homo sapiens) (UniProt P49760); settings: at 0.1 µM
[48] = target: Dual specificity protein kinase CLK2 (Homo sapiens) (UniProt P49760); settings: at 1 µM
[49] = target: Dual specificity protein kinase CLK3 (Homo sapiens) (UniProt P49761); settings: at 0.1 µM
[50] = target: Dual specificity protein kinase CLK3 (Homo sapiens) (UniProt P49761); settings: at 1 µM
[51] = target: Dual specificity tyrosine-phosphorylation-regulated kinase 1A (Homo sapiens) (UniProt Q13627); settings: at 0.1 µM
[52] = target: Dual specificity tyrosine-phosphorylation-regulated kinase 1A (Homo sapiens) (UniProt Q13627); settings: at 1 µM
[53] = target: Dual specificity tyrosine-phosphorylation-regulated kinase 1B (Homo sapiens) (UniProt Q9Y463); settings: at 0.1 µM
[54] = target: Dual specificity tyrosine-phosphorylation-regulated kinase 1B (Homo sapiens) (UniProt Q9Y463); settings: at 1 µM
[55] = target: Dual specificity tyrosine-phosphorylation-regulated kinase 2 (Homo sapiens) (UniProt Q92630); settings: at 0.1 µM
[56] = target: Dual specificity tyrosine-phosphorylation-regulated kinase 2 (Homo sapiens) (UniProt Q92630); settings: at 1 µM

Phosphorylase b kinase gamma catalytic chain, skeletal muscle/heart isoform (Homo sapiens), sequence (Q16816 whole entry, looked up, canonical isoform): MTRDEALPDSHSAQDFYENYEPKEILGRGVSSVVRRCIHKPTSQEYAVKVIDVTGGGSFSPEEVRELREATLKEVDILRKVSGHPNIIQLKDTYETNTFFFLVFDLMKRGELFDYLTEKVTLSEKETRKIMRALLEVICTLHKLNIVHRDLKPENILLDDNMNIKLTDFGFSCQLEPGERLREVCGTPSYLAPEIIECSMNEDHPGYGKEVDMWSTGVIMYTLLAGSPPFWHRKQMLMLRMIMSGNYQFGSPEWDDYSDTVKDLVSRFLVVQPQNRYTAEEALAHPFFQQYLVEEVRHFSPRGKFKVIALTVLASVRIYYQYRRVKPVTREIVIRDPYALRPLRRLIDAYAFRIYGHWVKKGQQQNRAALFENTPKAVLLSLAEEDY
Casein kinase I isoform gamma-2 (Homo sapiens), sequence (P78368 whole entry, looked up, canonical isoform): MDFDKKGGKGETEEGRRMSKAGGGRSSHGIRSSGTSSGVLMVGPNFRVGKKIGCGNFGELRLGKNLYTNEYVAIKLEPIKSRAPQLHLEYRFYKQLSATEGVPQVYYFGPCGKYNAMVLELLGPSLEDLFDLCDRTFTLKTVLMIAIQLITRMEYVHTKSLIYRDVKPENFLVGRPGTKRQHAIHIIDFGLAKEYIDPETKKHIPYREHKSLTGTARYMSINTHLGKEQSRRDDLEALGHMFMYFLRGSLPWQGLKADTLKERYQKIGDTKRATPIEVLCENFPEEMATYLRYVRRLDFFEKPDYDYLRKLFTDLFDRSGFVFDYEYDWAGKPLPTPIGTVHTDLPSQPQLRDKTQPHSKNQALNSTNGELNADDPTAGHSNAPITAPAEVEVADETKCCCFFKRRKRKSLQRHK
T1 sequence (P24864 whole entry, looked up): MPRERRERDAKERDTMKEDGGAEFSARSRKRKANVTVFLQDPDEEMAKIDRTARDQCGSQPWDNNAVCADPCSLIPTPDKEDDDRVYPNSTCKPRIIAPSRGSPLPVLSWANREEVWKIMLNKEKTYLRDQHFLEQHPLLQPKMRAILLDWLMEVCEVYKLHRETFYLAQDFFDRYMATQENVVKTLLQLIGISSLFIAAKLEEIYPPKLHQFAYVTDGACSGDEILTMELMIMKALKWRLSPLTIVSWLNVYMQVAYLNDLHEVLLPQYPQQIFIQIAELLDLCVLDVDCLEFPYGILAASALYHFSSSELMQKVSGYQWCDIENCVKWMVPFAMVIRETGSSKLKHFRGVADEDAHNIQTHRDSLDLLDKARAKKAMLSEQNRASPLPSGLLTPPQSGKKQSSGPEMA
T1 sequence (Q00526 whole entry, looked up): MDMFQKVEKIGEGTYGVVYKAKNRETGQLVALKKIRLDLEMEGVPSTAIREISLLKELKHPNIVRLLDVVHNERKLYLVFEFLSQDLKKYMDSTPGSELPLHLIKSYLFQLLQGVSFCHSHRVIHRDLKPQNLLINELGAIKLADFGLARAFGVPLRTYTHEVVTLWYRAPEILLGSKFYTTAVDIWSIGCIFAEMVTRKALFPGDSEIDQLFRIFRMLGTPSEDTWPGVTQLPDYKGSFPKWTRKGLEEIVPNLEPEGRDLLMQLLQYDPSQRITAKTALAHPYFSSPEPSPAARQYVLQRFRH
PAS domain-containing serine/threonine-protein kinase (Homo sapiens), sequence (Q96RG2 whole entry, the tested form may be a part, canonical isoform): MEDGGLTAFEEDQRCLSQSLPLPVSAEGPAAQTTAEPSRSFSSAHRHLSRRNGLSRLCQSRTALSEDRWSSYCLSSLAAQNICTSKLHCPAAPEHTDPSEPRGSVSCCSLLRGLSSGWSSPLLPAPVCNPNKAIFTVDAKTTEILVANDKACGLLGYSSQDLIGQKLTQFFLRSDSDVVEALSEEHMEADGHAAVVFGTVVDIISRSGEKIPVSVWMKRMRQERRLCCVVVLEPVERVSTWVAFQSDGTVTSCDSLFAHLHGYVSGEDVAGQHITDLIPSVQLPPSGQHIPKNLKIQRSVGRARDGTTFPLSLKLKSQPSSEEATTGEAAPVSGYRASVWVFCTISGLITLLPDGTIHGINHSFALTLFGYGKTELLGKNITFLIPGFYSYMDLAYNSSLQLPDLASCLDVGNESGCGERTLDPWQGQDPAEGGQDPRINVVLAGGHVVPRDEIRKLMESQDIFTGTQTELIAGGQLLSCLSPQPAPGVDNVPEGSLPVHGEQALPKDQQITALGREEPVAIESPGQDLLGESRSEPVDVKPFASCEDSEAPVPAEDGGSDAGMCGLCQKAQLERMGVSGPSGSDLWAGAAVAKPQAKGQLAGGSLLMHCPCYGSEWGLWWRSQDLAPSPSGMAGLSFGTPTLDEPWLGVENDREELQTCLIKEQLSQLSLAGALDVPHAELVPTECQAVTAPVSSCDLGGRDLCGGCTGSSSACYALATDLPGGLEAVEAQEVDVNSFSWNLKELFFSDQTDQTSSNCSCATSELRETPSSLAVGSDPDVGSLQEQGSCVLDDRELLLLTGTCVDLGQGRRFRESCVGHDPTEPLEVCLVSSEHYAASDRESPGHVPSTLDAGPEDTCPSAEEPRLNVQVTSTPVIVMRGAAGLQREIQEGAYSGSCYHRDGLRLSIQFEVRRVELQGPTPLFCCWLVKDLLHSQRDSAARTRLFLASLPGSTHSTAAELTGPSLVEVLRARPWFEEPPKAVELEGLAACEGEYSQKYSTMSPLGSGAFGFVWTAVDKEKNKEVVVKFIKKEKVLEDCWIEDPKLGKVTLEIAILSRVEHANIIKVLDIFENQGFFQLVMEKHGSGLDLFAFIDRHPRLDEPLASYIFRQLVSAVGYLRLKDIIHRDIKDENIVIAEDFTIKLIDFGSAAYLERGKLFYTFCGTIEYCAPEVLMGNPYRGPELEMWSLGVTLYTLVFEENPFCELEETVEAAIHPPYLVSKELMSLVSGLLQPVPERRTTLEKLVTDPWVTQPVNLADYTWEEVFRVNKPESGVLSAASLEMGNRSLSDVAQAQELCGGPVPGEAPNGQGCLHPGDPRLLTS
Cyclin-dependent kinase 5 (Homo sapiens), sequence (Q00535 whole entry, looked up): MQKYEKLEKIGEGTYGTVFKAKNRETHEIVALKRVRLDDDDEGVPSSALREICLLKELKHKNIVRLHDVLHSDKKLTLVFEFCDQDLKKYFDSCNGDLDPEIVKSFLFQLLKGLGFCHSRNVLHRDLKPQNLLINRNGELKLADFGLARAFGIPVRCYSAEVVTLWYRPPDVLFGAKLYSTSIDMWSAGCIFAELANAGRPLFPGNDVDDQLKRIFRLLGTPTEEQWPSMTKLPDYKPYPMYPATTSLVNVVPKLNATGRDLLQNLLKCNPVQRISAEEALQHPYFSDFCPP
Cyclin-dependent kinase 1 (Homo sapiens), sequence (P06493 whole entry, looked up): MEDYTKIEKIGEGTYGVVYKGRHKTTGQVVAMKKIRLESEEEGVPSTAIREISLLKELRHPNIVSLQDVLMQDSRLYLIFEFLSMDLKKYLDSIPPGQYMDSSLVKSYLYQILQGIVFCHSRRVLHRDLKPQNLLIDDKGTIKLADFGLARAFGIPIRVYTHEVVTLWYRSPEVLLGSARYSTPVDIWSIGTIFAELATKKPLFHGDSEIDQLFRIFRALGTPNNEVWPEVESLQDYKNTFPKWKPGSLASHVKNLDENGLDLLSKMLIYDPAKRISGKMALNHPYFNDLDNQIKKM
Cyclin-dependent kinase 4 (Homo sapiens), sequence (P11802 whole entry): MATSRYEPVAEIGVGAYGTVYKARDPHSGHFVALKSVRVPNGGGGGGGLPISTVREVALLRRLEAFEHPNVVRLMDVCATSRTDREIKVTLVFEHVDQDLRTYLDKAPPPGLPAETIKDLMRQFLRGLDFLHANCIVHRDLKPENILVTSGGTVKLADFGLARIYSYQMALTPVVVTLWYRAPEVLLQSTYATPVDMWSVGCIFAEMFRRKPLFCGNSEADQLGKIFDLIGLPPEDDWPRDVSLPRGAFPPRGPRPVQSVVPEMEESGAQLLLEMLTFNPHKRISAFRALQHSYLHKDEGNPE
MAP kinase-activated protein kinase 5 (Homo sapiens), sequence (Q8IW41 whole entry): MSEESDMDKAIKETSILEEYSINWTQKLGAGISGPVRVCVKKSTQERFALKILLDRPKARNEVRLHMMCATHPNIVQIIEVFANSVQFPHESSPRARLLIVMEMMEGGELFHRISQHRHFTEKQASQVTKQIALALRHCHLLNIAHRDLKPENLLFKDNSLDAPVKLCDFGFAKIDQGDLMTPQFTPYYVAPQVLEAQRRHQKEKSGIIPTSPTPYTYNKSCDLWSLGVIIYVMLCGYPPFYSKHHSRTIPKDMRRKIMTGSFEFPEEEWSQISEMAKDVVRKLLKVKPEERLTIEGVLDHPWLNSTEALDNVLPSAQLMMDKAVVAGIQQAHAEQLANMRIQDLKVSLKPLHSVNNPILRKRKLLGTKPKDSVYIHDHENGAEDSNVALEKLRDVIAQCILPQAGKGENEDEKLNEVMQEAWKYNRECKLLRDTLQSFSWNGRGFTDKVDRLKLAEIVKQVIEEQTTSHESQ
Serine/threonine-protein kinase pim-2 (Homo sapiens), sequence (Q9P1W9 whole entry, looked up): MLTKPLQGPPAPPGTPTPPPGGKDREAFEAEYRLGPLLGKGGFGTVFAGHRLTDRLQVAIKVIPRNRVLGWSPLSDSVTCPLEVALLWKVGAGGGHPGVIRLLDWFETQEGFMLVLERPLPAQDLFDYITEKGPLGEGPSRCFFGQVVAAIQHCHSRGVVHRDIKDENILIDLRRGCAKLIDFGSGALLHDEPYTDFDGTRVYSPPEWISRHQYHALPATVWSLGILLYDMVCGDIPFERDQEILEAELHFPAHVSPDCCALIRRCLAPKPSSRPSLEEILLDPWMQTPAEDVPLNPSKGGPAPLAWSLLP

CNC(=O)Oc1cc(C)c(/C=C/c2cncc(C(=O)NC)c2)c(C)c1
inhibition [1]: 0.86% | inhibition [2]: -0.55% | inhibition [3]: 0.19% | inhibition [4]: 3.49% | inhibition [5]: 4.46% | inhibition [6]: 1.16% | inhibition [7]: 0.83% | inhibition [8]: 1.46% | inhibition [9]: -0.21% | inhibition [10]: 0.61% | inhibition [11]: -0.49% | inhibition [12]: 0.47% | inhibition [13]: 0.29% | inhibition [14]: -1.1% | inhibition [15]: 46.9% | inhibition [16]: 88.6% | inhibition [17]: 7.72% | inhibition [18]: 30.4% | inhibition [19]: 2.75% | inhibition [20]: 3.73% | inhibition [21]: 1.39% | inhibition [22]: 0.21% | inhibition [23]: 1.46% | inhibition [24]: -0.8% | inhibition [25]: 1.61% | inhibition [26]: 3.51% | inhibition [27]: 1.33% | inhibition [28]: 2.91% | inhibition [29]: 0.3% | inhibition [30]: 2.73% | inhibition [31]: 1.68% | inhibition [32]: 4.49% | inhibition [33]: -0.06% | inhibition [34]: -0.3% | inhibition [35]: 0.63% | inhibition [36]: -1.72% | inhibition [37]: 1.5% | inhibition [38]: 0.5% | inhibition [39]: 0.33% | inhibition [40]: 1.01% | inhibition [41]: 0.95% | inhibition [42]: 2.18% | inhibition [43]: 0.2% | inhibition [44]: -0.43% | inhibition [45]: -2.38% | inhibition [46]: 0.77% | inhibition [47]: 1.89% | inhibition [48]: 4.38% | inhibition [49]: 0.33% | inhibition [50]: 1.86% | inhibition [51]: -0.43% | inhibition [52]: 6.77% | inhibition [53]: -0.07% | inhibition [54]: 0.76% | inhibition [55]: 2.64% | inhibition [56]: 2.73%

Reference: ChEMBL document CHEMBL1961873, “Compounds: GSK PKIS; Assays: Nanosyn kinase panel” (2012)
